Drawing on PubChem BioAssay (NCATS), this text covers outcome for 37 compounds.

SMILES strings stand for the structures. Results filed as inconclusive are left out. Active and inactive are the calls of the source. Calls follow the shape of the dose curve; as a rule, active = well fitted inhibition curve with a large enough effect; inconclusive = small, poorly fitted or top-dose-only effect; inactive = flat fitted curve, though single readings scatter.

For the test, the system named is CRL-7250. Description: qHTS assay to identify novel small-molecules to repurpose for Merkel cell carcinoma treatment (AID 1296009). Also: nearly all actives have a fitted effect of over 60% in size. The settings on record: MCC and control cell lines, CellTiter-Glo viability, 72 h; at 44.8 µM (top of the series) unless noted. An outline of the steps:
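Viability readout: ATP luminescence (CellTiter-Glo) after 72 hr drug exposure at 37 degree celsius. Dose-response format was 8 points for NPC and 11 points for MIPE; data normalized to in-plate controls.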
In the case of `O=C(C1CC1)N1CC[C@@H](Cn2c(-c3ccc(-c4ccc5occc5c4)cc3)nc3cnccc32)C1`, the call was inactive.

`CC1=NN(c2ccccc2)C(=O)C1`: the result was inactive.

For the compound `CC(C)(C)c1cc(C(C)(C)C)c(NC(=O)c2c[nH]c3ccccc3c2=O)cc1O`, the outcome was inactive.

In the case of `O=C(C=Cc1c(C(=O)O)[nH]c2cc(Cl)cc(Cl)c12)Nc1ccccc1`, the compound was called inactive.

In the case of `CCc1c(C)[nH]c2c1C(=O)C(CN1CCOCC1)CC2` (configuration not stated), the outcome was inactive.

As for `CC(=O)Nc1ccc(O)cc1`, the compound was classed as inactive.

`C[C@]12CC[C@H](O)CC1=CC[C@@H]1[C@H]2CC[C@]2(C)C(c3cccnc3)=CC[C@H]12`: the outcome was “inactive [at 17.4 µM]”.

In the case of `CCCn1c(=O)c2[nH]c(C34CC5CC3C[C@@H](C5)C4)nc2n(CCC)c1=O`, the result was inactive.

With `CCN(CC)CCNC(=O)c1ccc(NC(C)=O)cc1`, the compound was called inactive.

On to `O=C(O)[C@H](Cc1c[nH]c2ccccc12)N1C(=O)c2ccccc2C1=O`, for which the outcome was “inactive [at 92 µM]”.

For `COc1ccc(CCN2CCN(CCCc3ccccc3)CC2)cc1OC`, the compound was classed as inactive.

Regarding `CCOC(=O)[C@@H](N)CCC(=O)N[C@@H](CSCc1ccccc1)C(=O)N[C@@H](C(=O)OCC)c1ccccc1`, the compound was called inactive.

Turning to `CC(C)(C)C(=O)Oc1ccc2c(c1)nc(NC(=O)c1cccc([N+](=O)[O-])c1)n2CCCO`, the compound was classed as inactive.

On to `C1=CC2C3C=CC(C3)C2C1` (configuration not stated), for which the outcome was “inactive [at 92 µM]”.

Consider `COc1c(Cl)cc2c([nH]c3cnccc32)c1NC(=O)c1cccnc1C`, for which the result was inactive.

Consider `C[C@H](NC(=O)Cc1cc(F)cc(F)c1)C(=O)N[C@@H]1C(=O)N(C)c2ccccc2-c2ccccc21`, for which the outcome was inactive.

For `CC(C)OC(=O)c1cc(C(=O)OC(C)C)cc([N+](=O)[O-])c1`, the outcome is “inactive [at 92 µM]”.

For `CC(C)(C)COc1ccc(-n2cc(C(=O)O)cn2)cc1C#N`, the compound was classed as inactive.

With `O=C(O)CCC1CCC(c2cc(F)ccc2F)(S(=O)(=O)c2ccc(Cl)cc2)CC1` (configuration not stated), the compound was called inactive.

Turning to `Clc1ccccc1CN1CCc2sccc2C1`, the compound was called inactive.

`Cc1cccc(Nc2nc(N[C@@H]3CCCC[C@H]3N)ncc2C(N)=O)c1`: the outcome was inactive.

Turning to `Cc1c(C)c2c(c(C)c1OC(=O)c1cccnc1)CC[C@@](C)(CCC[C@H](C)CCC[C@H](C)CCCC(C)C)O2`, the compound was called inactive.

Take `COc1cc2c(cc1OC)C(=O)CC2`: the outcome was inactive.

In the case of `Cn1c(NCCN(CCO)CCCc2ccc([N+](=O)[O-])cc2)cc(=O)n(C)c1=O`, the compound was called inactive.

With `O=C(Nc1cccc(C2=NCCN2)c1)Nc1cccc(C2=NCCN2)c1`, the outcome was “inactive [at 17.4 µM]”.

`CC(C)[C@H](CO)Nc1nc(Nc2ccc(C(=O)O)c(Cl)c2)c2ncn(C(C)C)c2n1`: the outcome is “inactive [at 17.4 µM]”.

`Cc1nnc(C(C)C)n1C1CC2CCC(C1)N2CC[C@H](NC(=O)C1CCC(F)(F)CC1)c1ccccc1` (some centres not stated): the outcome was inactive.

Regarding `COc1ccccc1N1CCN(CC(O)COc2cc(OC)c(OC)c(OC)c2)CC1` (configuration not stated), the result was inactive.

Consider `O=C(C=Cc1ccc(/C=C/C(=O)Nc2ccc(C3=NCCN3)cc2)cc1)Nc1ccc(C2=NCCN2)cc1`, for which the compound was called inactive.

Regarding `CCOc1cc(C(=O)Nc2ccc(Cl)c(-c3nc4ccccc4[nH]3)c2)cc(OCC)c1OCC`, the call was inactive.

Consider `Nc1ccc(S(=O)(=O)Nc2ccccc2)cc1`, for which the compound was called inactive.

Turning to `Clc1ccc2ncc(-c3cccc(NC4CNC4)n3)n2c1`, the result was inactive.

With `CC(C)CCCC(C)CCCC(C)CCCCC(C)CCCC(C)CCCC(C)C` (configuration not stated), the call was inactive.

As for `C[C@@H]1CN(c2c(F)c(N)c3c(=O)c(C(=O)O)cn(C4CC4)c3c2F)C[C@H](C)N1`, the outcome was “inactive [at 17.4 µM]”.

With `COc1ccc(-c2oc3cc(OC)ccc3c2C(=O)c2ccc(C#N)cc2)cc1`, the result was inactive.

As for `CC(C)(C)C(O)/C=C/c1ccc2c(c1)OCO2` (configuration not stated), the compound was called inactive.

Turning to `CNCc1ccc(-c2[nH]c3cc(F)cc4c3c2CCNC4=O)cc1`, the compound was classed as inactive.
